Structures are written as SMILES. Results with a measured potency or affinity are listed apart. Results filed as inconclusive are left out. Active and inactive are the calls of the source.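 Rule for the calls: active = fluorescence drops from fewer live microbes, with half-maximal dose at most ten times the top valid tested dose; inconclusive = flat curve with 30 to 70% inhibition, or poor fit; inactive = the rest, including signal rises.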

Three compounds from PubChem BioAssay AID488907 (Broad Institute, 2010) can be followed below.

The test can be described thus: reversal of fluconazole resistance in C. albicans, dose response, CaCi-2 strain, Alamar Blue, dry powder, set 3 (AID 488907). The conditions noted are these: C. albicans CaCi-2 (fluconazole-resistant clinical isolate) + fluconazole, 48 h; series mostly up to 6 µM. In general terms: Resazurin is reduced to fluorescent resorufin, in cell work by metabolically active cells.
Regarding `O=C(c1ccc(Cl)cc1)N1CCN(c2cccc(C(F)(F)F)n2)CC1`, the result was inactive.
The same measure for `Cc1cccc(N2CCN(C(=O)c3ccc(Cl)cc3)CC2)n1`: “inactive”; for `O=C(c1ccc(Cl)cc1)N1CCN(c2cnccn2)CC1`: “inactive”.
